A number with no mark means an inactive call. How the calls were made is not given here.
Target: CD276, Q5ZPR3
Sequence (Q5ZPR3 whole entry): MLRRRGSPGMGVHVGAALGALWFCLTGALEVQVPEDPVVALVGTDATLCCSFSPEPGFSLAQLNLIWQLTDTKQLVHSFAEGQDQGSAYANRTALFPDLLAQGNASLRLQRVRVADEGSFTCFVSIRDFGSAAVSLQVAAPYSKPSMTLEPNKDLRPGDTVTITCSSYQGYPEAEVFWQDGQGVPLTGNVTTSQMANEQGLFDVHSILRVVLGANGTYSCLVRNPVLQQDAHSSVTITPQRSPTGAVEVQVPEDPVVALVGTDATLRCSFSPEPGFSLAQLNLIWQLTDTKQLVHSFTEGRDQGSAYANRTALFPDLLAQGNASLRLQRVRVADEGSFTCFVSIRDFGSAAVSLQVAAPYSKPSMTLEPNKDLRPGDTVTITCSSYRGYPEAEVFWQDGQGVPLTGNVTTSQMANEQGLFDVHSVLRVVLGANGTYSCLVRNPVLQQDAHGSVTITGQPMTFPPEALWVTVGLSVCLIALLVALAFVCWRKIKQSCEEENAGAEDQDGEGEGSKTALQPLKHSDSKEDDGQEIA

Row | Binder | binding in a display sort
1 | design_619_5728adc2-0aea-404f-92dd-a4575c53f550_1162_dldesign_0_cycle1_af2pred (protein) SPVEQYAKAQADMLKEAAGVDDATAQAFADYIVANPALATQAGAMTVAIVRAADAARAAAAAAAAAAAAAAAA | not found
2 | design_619_5728adc2-0aea-404f-92dd-a4575c53f550_1536_dldesign_0_cycle1_af2pred (protein) SAALEEARREFEAAVELLAEHPDLAAKVREGFELGVTDIGAGLALLTEARREALELGLEAAAREIRAGMAALLRAHL | not found
3 | design_619_5728adc2-0aea-404f-92dd-a4575c53f550_1820_dldesign_0_cycle1_af2pred (protein) AEAAKRAAAEAAVKKAAELAAKADPALAKRILDAKTIAEGISAAFTAAAQLIQKDPELAAEIVKEAEKAA | not found
4 | design_619_5728adc2-0aea-404f-92dd-a4575c53f550_1666_dldesign_0_cycle1_af2pred (protein) SEADAAALDELARLAGEVTGKPEEALALAEIAKQDPLALATLAAMARQARAASPEEAAQLARNAFQIMKALA | not found
5 | design_619_5728adc2-0aea-404f-92dd-a4575c53f550_1867_dldesign_0_cycle1_af2pred (protein) AAEKAALLAAAEATLARAQEVLAQAKKYPEVQPLAAAALGYALAAQGAVLVDPATGKAFLAKAQALLAEAEAQIKALEA | not found
6 | design_619_5728adc2-0aea-404f-92dd-a4575c53f550_437_dldesign_0_cycle1_af2pred (protein) AAAEEAALAKAKKEAAEAAVKAVEYAARAGDPALAAKATRLLHEAQLTTDLEEAKKYLEEIKKLLKEAKERAE | not found
7 | design_619_5728adc2-0aea-404f-92dd-a4575c53f550_1353_dldesign_0_cycle1_af2pred (protein) GETGEAKREGARVAARLGAAAVQLAAVDPEVAKKAQAAVGEVLEAMEAAAKDPSKVEEVKKAREKAEKALKEAEKTLA | not found
8 | design_619_5728adc2-0aea-404f-92dd-a4575c53f550_1269_dldesign_0_cycle1_af2pred (protein) AKEEAKEKAKKLVEEAKKLAEAAIADPSQYPAQAAKMTKLAEEAAKLGKELDPEIFGEAAQEILRLLIQAAQAVN | not found
9 | design_619_5728adc2-0aea-404f-92dd-a4575c53f550_1766_dldesign_0_cycle1_af2pred (protein) ADPAALAAIQEQRDKALKEIEEAAKEAKETTEEEARKKIVDAAHTATAQLAQIGVAHPAVAAEAGQAISEILDAGKRALEEAKKNA | not found
10 | design_619_5728adc2-0aea-404f-92dd-a4575c53f550_253_dldesign_0_cycle1_af2pred (protein) AAAAAEAAVAAAMAQINALVAEANRLLIEAQKTGNVELAKKAYELAEKAAAVGKATPALAKMAEALSKVVKEMAKATIKQAEAQA | not found
11 | design_619_5728adc2-0aea-404f-92dd-a4575c53f550_1117_dldesign_0_cycle1_af2pred (protein) SAAAAAAAGALAVEEAKRFAEEQLAYGKAEDPGVGMQAIATYANRKAVEYASDPATASAIVSIGVEAMEELARWRREREA | not found
12 | design_619_5728adc2-0aea-404f-92dd-a4575c53f550_1814_dldesign_0_cycle1_af2pred (protein) DEELRKEVLEKIKELEAKAKEAAADPATQGLAVFLKNTAATARRELEKDAELGLAVVEAGEEGLAYLQAS | not found
13 | design_619_5728adc2-0aea-404f-92dd-a4575c53f550_548_dldesign_0_cycle1_af2pred (protein) AALRHRTMAALFGRAVTLTGEAGRQAALNAAQMAAVLDPAAGAEFAAAIAEAAKATGDAGVHAVAAEFAAKEAAAAAAAAA | not found
14 | design_619_5728adc2-0aea-404f-92dd-a4575c53f550_1124_dldesign_0_cycle1_af2pred (protein) ELEELRKEAEAKAAEARALAAEGAKYDPTAAALFNAALRFFEIAIRLAEEGGDPEEARAALDAGTTLLAAGRAVLAAAAAAAA | not found
15 | design_619_5728adc2-0aea-404f-92dd-a4575c53f550_396_dldesign_0_cycle1_af2pred (protein) DEAKKQAEKHYKLAKEHLEKAIASKDEKEAKAHVSRARLNALAAASLDPSVAPEMLAMLKATAEALKDHPEAKAEAEEAAKLVAQLA | not found
16 | design_619_5728adc2-0aea-404f-92dd-a4575c53f550_1370_dldesign_0_cycle1_af2pred (protein) AAAAVAANRAAAAATAETYKAKGKAAAADPAAALAYYNAAGLYAGLAKGDPEAEFAKYKAEADALIAAAKA | not found
17 | design_619_5728adc2-0aea-404f-92dd-a4575c53f550_577_dldesign_0_cycle1_af2pred (protein) AESIAREAVAQIAALAAAGVADPAAKGEQATAILQTAAAAQKAIRAAGGPESLLNAVQAAAGAAIAALVA | not found
18 | design_619_5728adc2-0aea-404f-92dd-a4575c53f550_1864_dldesign_0_cycle1_af2pred (protein) MEEEKEKKEKEKLKKAKELLKKAKEMAENVAEYSVGEILRVATEAIRLATEAAKGKLKEEGKKVADEARKVAAEAARRALALQ | not found
19 | design_619_5728adc2-0aea-404f-92dd-a4575c53f550_927_dldesign_0_cycle1_af2pred (protein) AAALDSARGEAAVTAAKLYGLAYKLDPELGAQAAAALAAILRDKATAVEGAKAAAAVAEKLKEKDPENAGELEKKLKELAEKLKAA | not found

Row | Binder | binding in a display sort
20 | design_619_5728adc2-0aea-404f-92dd-a4575c53f550_175_dldesign_0_cycle1_af2pred (protein) AAAQQQAIGNAAIRTADIAMATAKKLIKEDPAKGKEVAEQAVGILEGAAKAAPSTAATLLAEAKKVKEETEKAIKEA | not found
21 | design_619_5728adc2-0aea-404f-92dd-a4575c53f550_649_dldesign_0_cycle1_af2pred (protein) GEELAKEVEKKAKEVLEKVKEKAKEIAAKGTPEQAREAKGLVARARAYAIAAVGAARTIPELAKRYLELAKKEAERL | not found
22 | design_619_5728adc2-0aea-404f-92dd-a4575c53f550_1087_dldesign_0_cycle1_af2pred (protein) GPEVAERVARSARGIAEVLRGLADSIRAAGGSPAAEERVRAAAEEAERLAREAEEAAGDAEVARRLAEEANRLLQEATAVAMADLQAV | not found
23 | design_619_5728adc2-0aea-404f-92dd-a4575c53f550_1264_dldesign_0_cycle1_af2pred (protein) GEEAAKKAEKAVEALKQGAKEAAKGTPELAANTAKSYITMAKSIAKGAKRADGGEAAKKVEKKAKEAIAEAKKLAKAAA | not found
24 | design_619_5728adc2-0aea-404f-92dd-a4575c53f550_252_dldesign_0_cycle1_af2pred (protein) AAKEIAKQAQEAGKAAIAAAEALGKAKDPEEAKQMQEIAKALQQNAQAAAKAGDAKVAQAALNALRGLLRNAEAALAAAK | not found
25 | design_619_5728adc2-0aea-404f-92dd-a4575c53f550_1575_dldesign_0_cycle1_af2pred (protein) AAWQALEIAKKAGLALAKSAAAMPNPEDAKKAAETAKDMVTATAQAVIDAGGDKEKAKALVEEVKKAAEAGVKAAKA | not found
26 | design_619_5728adc2-0aea-404f-92dd-a4575c53f550_1042_dldesign_0_cycle1_af2pred (protein) DAKEHAERALELAKEAAESGSVALASRAMQELALAINADPALGAEAAKEAAKIFAKNPELAGFGEAAVAIAA | not found
27 | design_619_5728adc2-0aea-404f-92dd-a4575c53f550_930_dldesign_0_cycle1_af2pred (protein) GEVKEQAEKELKKLEEAAKKTEEEAKKAAKAGATVAAAQIKATVKAALKNAKELFEKDPEQGLQAAKAALQVAETLLESAKGLIKAA | not found
28 | design_619_5728adc2-0aea-404f-92dd-a4575c53f550_740_dldesign_0_cycle1_af2pred (protein) GAAEEARRLVEEVEAALKEAEAAAAADAAEGLRAAGELAVLAAEAAARALRLGDEEAFRRISAAIARATALAQQLAA | not found
29 | design_619_5728adc2-0aea-404f-92dd-a4575c53f550_521_dldesign_0_cycle1_af2pred (protein) GEEEELKKKQQEVAERAKEAAELAKEAAKLSGQTEVANAVEAAAKQAAAAAEADPSAVESQLKFVEQLLEIALAALAAAKAAAAAA | not found
30 | design_619_5728adc2-0aea-404f-92dd-a4575c53f550_302_dldesign_0_cycle1_af2pred (protein) EREEVLREAIELLEKTAEAAKALGTPAGEILAASARALARLLREQRDEISLEGAKGYLELAKQLAAGVEAA | not found
31 | design_619_5728adc2-0aea-404f-92dd-a4575c53f550_766_dldesign_0_cycle1_af2pred (protein) MLGAEWARQQARRTAERAAELLAADPAAGAAAFARARTIVELAKGIDPEVGKAAQAEVEAIEAQAKAAAAAA | binds (active)
32 | design_619_5728adc2-0aea-404f-92dd-a4575c53f550_605_dldesign_0_cycle1_af2pred (protein) GQVAVNAAKGVAKTAISYAERLAKVEGEEGKKFLEEVKKETTKLVEEAKKSTPEKAQQLLAELVDLMKEVAERAAAAEAAAAAAAA | not found
33 | design_619_5728adc2-0aea-404f-92dd-a4575c53f550_440_dldesign_0_cycle1_af2pred (protein) VTPEASKIAANSALALAKNILENVGVMSPEEAAGAVQVVVDLVKNSLPSEKEKHVEIAEVLKEAAKKNPANAAVLEAGAKAIEEIL | not found
34 | design_619_5728adc2-0aea-404f-92dd-a4575c53f550_189_dldesign_0_cycle1_af2pred (protein) DPATVRGLAAMAALALQAGVTGGPEVGAANLRNVAKLAAARGTPEAAEIAKKAEEAAKEADNPEKVKEYQAYFEEIAKA | not found
35 | design_619_5728adc2-0aea-404f-92dd-a4575c53f550_1779_dldesign_0_cycle1_af2pred (protein) SAATEIATRTAQAAIRAGEEALERAREALEGETGREEVEREVARIEAQAETLELLAEGSPEIAPTANAKAEEFRREAERLREEAE | not found
36 | design_619_5728adc2-0aea-404f-92dd-a4575c53f550_1681_dldesign_0_cycle1_af2pred (protein) AEKAKQAAELAEVLAATAEQAPQLTPAQIAAVANTVAIGLKGLGEAKEAAELAEKAAEAAKRDKEEAVKLLREAAEALKKLAA | not found
37 | design_619_5728adc2-0aea-404f-92dd-a4575c53f550_447_dldesign_0_cycle1_af2pred (protein) EELVKKAKEETTKLLEKAKEEAPGLGTLALNSFNNGFKEGVKEAYERLKKLYEWVTANATTPEQKKVAELIKKAYEVAKKAAEA | not found
38 | design_619_5728adc2-0aea-404f-92dd-a4575c53f550_1668_dldesign_0_cycle1_af2pred (protein) ARAVVEAAANELAAETLRAGWQAGETGDAIAARIRAILEAGREVAEELAARNPAVTLEEARAAVRERAERLLAEAAA | not found

From paper PMC13494018
